Test results as given in the supplement of paper PMC10646978.
± gives the standard deviation.

How the values were obtained:
Conditions in all cases: modulator concentration 10 µM
[1] = test system: RAW-Dual (murine macrophage reporter line); assay: NF-kB reporter (SEAP) activity fold change vs agonist alone; higher = enhanced NF-kB activity
In short: (§1)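 Compound reached 10 μM final in each well by pin transfer, onto RAW-Dual murine macrophage reporter cells seeded at 50 000 per well in 384-well plates. After 1 hour at 37 °C, the cells were stimulated overnight with a PRR agonist. SEAP in the supernatant was read with QUANTI-Blue at 620 nm absorbance for NF-κB, and Lucia luciferase was read with QUANTI-Luc luminescence for IRF. Each signal was turned into fold change against the mean agonist-only control on the same plate, and two replicate plates were averaged with propagated errors.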

[2] = test system: RAW-Dual (murine macrophage reporter line); assay: IRF reporter (Lucia luciferase) activity fold change vs agonist alone; higher = enhanced IRF activity
In short: as §1

[3] = test system: RAW-Dual (murine macrophage reporter line); assay: viability score (confluency relative to resting cells, overnight) (fraction); higher = more viable, active = viable (0.7 or more)
In short: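 RAW-Dual macrophages in 384-well plates were treated overnight with compound at 10 μM final. IncuCyte imaging recorded confluency, and IncuCyte software built two confluency masks across every imaged well. The viability score expresses confluency relative to resting cells and was judged against a cutoff, which a compound met only if both masks exceeded 70% of resting cells.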

[4] = agonist: CpG ODN 1826 0.5 ug/mL

| Structure (SMILES) | NF-kB reporter [1, 4] | NF-kB reporter ([1]; agonist: LPS 0.1 ug/mL) | NF-kB reporter ([1]; agonist: MPLA […]) | IRF reporter ([2]; agonist: 3'3'-cGAMP 10 ug/mL) | IRF reporter ([2]; agonist: LPS 0.1 ug/mL) | IRF reporter ([2]; agonist: MPLA […]) | viability score [3] |
| --- | --- | --- | --- | --- | --- | --- | --- |
| CC(C)NNC(=O)c1ccncc1 [Prestw-176] | 1.04 ± 0.078 | 1.06 ± 0.088 | 1.02 ± 0.022 | 1.02 ± 0.068 | 0.958 ± 0.083 | 1.01 ± 0.093 | 0.997 (active) |
| CN1CCN(c2ccc(-c3cccc(NC(=O)COc4ccc(Cl)cc4)c3)nn2)CC1 | 0.24 ± 0.029 | 0.966 ± 0.053 | 0.891 ± 0.021 | 0.572 ± 0.032 | 0.946 ± 0.057 | 0.966 ± 0.081 | 0.97 (active) |
| CCOC(=O)N(CC(=O)OC)CP(=O)(O)C(Cc1ccccc1)C(=O)O (centres undefined) | 0.988 ± 0.058 | 1.02 ± 0.07 | 0.969 ± 0.069 | 1.03 ± 0.045 | 1.41 ± 0.21 | 1.07 ± 0.095 | 1 (active) |
| CC(C)NCC(O)COc1ccc(CCOCC2CC2)cc1 (centres undefined) | 0.927 ± 0.09 | 1.02 ± 0.1 | 1.06 ± 0.04 | 0.907 ± 0.073 | 0.897 ± 0.029 | 0.764 ± 0.098 | 1 (active) |
| Cc1cccc(C(=O)NC2CCC(F)(F)CC2)c1 | 1.07 ± 0.068 | 0.934 ± 0.082 | 1.03 ± 0.058 | 0.823 ± 0.034 | 1.1 ± 0.058 | 0.99 ± 0.2 | 1 (active) |
| CC(C)c1ccc(OCC(=O)NCc2nnc3n2CCC(C(F)(F)F)C3)cc1 (centres undefined) | 1.24 ± 0.094 | 1.05 ± 0.08 | 0.988 ± 0.06 | 0.99 ± 0.074 | 1.1 ± 0.075 | 1.05 ± 0.13 | 0.996 (active) |
| Clc1ccc(CN2CCN(CCn3ccnc3-c3ccccc3)CC2)cc1 | 0.584 ± 0.055 | 1.29 ± 0.12 | 1.37 ± 0.2 | 0.841 ± 0.042 | 1.27 ± 0.086 | 1.13 ± 0.22 | 0.993 (active) |
| Cc1ccc(S(=O)(=O)N2CCC2)cc1 | 1.03 ± 0.11 | 0.756 ± 0.097 | 1.07 ± 0.1 | 1.02 ± 0.047 | 1.37 ± 0.22 | 1.51 ± 0.39 | 1.02 (active) |
| Cl.N=C(N)NC(=O)c1nc(Cl)c(N)nc1N.O.O | 0.856 ± 0.044 | 1.01 ± 0.087 | 1.05 ± 0.065 | 1.04 ± 0.048 | 1.2 ± 0.29 | 1.3 ± 0.46 | 0.984 (active) |
| COc1ccc(C(=O)ON=C(N)c2ccc(OC)c(OC)c2)cc1OC | 0.825 ± 0.096 | 0.878 ± 0.09 | 0.971 ± 0.086 | 0.933 ± 0.078 | 1.1 ± 0.07 | 1.13 ± 0.11 | 1.01 (active) |
| CCOC(=O)c1ccc2nc(NC(=O)c3ccco3)sc2c1 | 0.971 ± 0.079 | 0.876 ± 0.064 | 1.13 ± 0.14 | 0.996 ± 0.051 | 1.35 ± 0.19 | 1.58 ± 0.3 | 1.01 (active) |
| CCOc1ccccc1OCCOCCOc1ccc(Br)cc1Cl | 0.905 ± 0.051 | 0.9 ± 0.13 | 1.22 ± 0.044 | 0.876 ± 0.034 | 0.979 ± 0.088 | 1.02 ± 0.12 | 0.992 (active) |
| Br.Cc1nc(C)c(-c2csc(Nc3cccc(C(=O)O)c3)n2)s1 | 0.754 ± 0.067 | 0.883 ± 0.082 | 1.08 ± 0.11 | 0.882 ± 0.048 | 1.36 ± 0.087 | 1.56 ± 0.13 | 1 (active) |
| CCN(CC)CCOC(=O)C(c1ccccc1)c1ccccc1.Cl | 0.913 ± 0.08 | 0.887 ± 0.067 | 0.965 ± 0.084 | 1.58 ± 0.074 | 1.29 ± 0.12 | 1.49 ± 0.12 | 0.941 (active) |
| COC(c1ccccc1)(c1ccccc1)[C@H](Oc1nc(C)cc(C)n1)C(=O)O | 1.32 ± 0.18 | 1.08 ± 0.11 | 0.901 ± 0.055 | 1.05 ± 0.043 | 1.3 ± 0.14 | 1.15 ± 0.11 | 1 (active) |
| CCOc1cccc2sc(=NC(=O)c3ccc(S(=O)(=O)N4CCOCC4)cc3)n(C)c12 | 0.991 ± 0.31 | 1.14 ± 0.16 | 0.989 ± 0.13 | 0.97 ± 0.025 | 1.06 ± 0.14 | 1.27 ± 0.15 | 0.995 (active) |
| CC12CC3CC(C)(C1)CC(N)(C3)C2.Cl | 0.831 ± 0.1 | 0.892 ± 0.086 | 0.855 ± 0.074 | 1.24 ± 0.056 | 1.2 ± 0.099 | 1.14 ± 0.095 | 0.978 (active) |
| CC(=O)N(C1=C(Nc2ccccc2)C(=O)c2ccccc2C1=O)c1ccccc1 | 2.44 ± 0.19 | 1.52 ± 0.098 | 2.64 ± 0.16 | 2.12 ± 0.063 | 5.77 ± 0.43 | 3.69 ± 0.39 | 0.334 (inactive) |
| CCOC(=O)C1=C(C)N(CC(C)C)C(=O)C1=Cc1cccc(Br)c1 | 1.05 ± 0.11 | 1.04 ± 0.069 | 0.869 ± 0.051 | 0.909 ± 0.03 | 0.963 ± 0.082 | 1.19 ± 0.2 | 0.992 (active) |
| CCN(CCCc1ccccc1)CCCc1ccccc1.O=C(O)CC(O)(CC(=O)O)C(=O)O | 1.32 ± 0.057 | 1.4 ± 0.11 | 2.08 ± 0.29 | 0.265 ± 0.014 | 0.448 ± 0.079 | 0.468 ± 0.11 | 0.991 (active) |
| COc1cc2c(Oc3ccc(NC(=O)C4(C(=O)Nc5ccc(F)cc5)CC4)cc3F)ccnc2cc1OCCCN1CCOCC1 | 0.179 ± 0.0098 | 0.146 ± 0.013 | 0.238 ± 0.011 | 0.0512 ± 0.015 | 0.0684 ± 0.0041 | 0.138 ± 0.025 | 0.136 (inactive) |
| COc1ccc2ncc(S(=O)(=O)c3ccccc3)c(N3CCN(c4ccccc4)CC3)c2c1 | 0.611 ± 0.034 | 0.924 ± 0.068 | 1.14 ± 0.13 | 1.05 ± 0.036 | 1.4 ± 0.16 | 1.13 ± 0.14 | 0.981 (active) |
| CCCOc1cccc(C(=O)Nc2scc(-c3ccccc3Cl)c2C(=O)OC)c1 | 0.817 ± 0.1 | 0.827 ± 0.039 | 1.05 ± 0.092 | 1.03 ± 0.059 | 1.54 ± 0.09 | 1.69 ± 0.2 | 1 (active) |
| COc1ccc(C)c2sc(NC(=O)c3ccco3)nc12 | 1.18 ± 0.089 | 0.847 ± 0.068 | 1.11 ± 0.031 | 0.863 ± 0.078 | 0.845 ± 0.061 | 0.882 ± 0.073 | 0.971 (active) |
| CC(C)NC[C@H](O)COc1ccc(CCOCC2CC2)cc1.Cl | 1.15 ± 0.1 | 1.07 ± 0.16 | 1.11 ± 0.037 | 0.871 ± 0.11 | 0.987 ± 0.09 | 0.868 ± 0.12 | 1 (active) |
| COc1ccc(CCNc2cc(C)nc3cc(-c4ccc(OC)c(OC)c4)nn23)cc1OC | 1.18 ± 0.067 | 1.13 ± 0.086 | 1.27 ± 0.035 | 0.733 ± 0.026 | 0.978 ± 0.073 | 1.13 ± 0.11 | 1 (active) |
| Cc1ccnc2c1NC(=O)c1cccnc1N2C1CC1 | 1.19 ± 0.26 | 1.2 ± 0.3 | 0.967 ± 0.067 | 0.88 ± 0.035 | 1.34 ± 0.36 | 1.29 ± 0.097 | 0.994 (active) |
